# From PubChem BioAssay AID686978 (National Center for Advancing Translational Sciences (NCATS), 2013)
# Among all 420,000 compounds or so, about 64,000 (15%) were called active. About 27% were inconclusive and are not listed. The call rests on the fitted dose curve; in most records, active means well fitted inhibition curve with a large enough effect; inconclusive means small, poorly fitted or top-dose-only effect; inactive means flat fitted curve, though single readings scatter. These entries were drawn from the full list.
# Experiment: qHTS for Inhibitors of human tyrosyl-DNA phosphodiesterase 1 (TDP1): qHTS in cells in absence of CPT; further: nearly all actives have a fitted effect of over 55% in size
# Conditions: DT40 Tdp1-/- hTDP1 cells, no CPT, ATP luminescence, 48 h; activity change, negative = growth inhibition: at 46.2 µM (top of the series)
# Outline: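 Stably hTDP1-transfected Tdp1-null chicken DT40 cells were treated with library compounds minus camptothecin and grown for at least 48 hr at 37 °C, after which cellular ATP was quantified by luminescence.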
# On the % scale 0 is the no-effect control and ±100 the full control effect; potency means the concentration at half of the fitted maximal effect.
Compound,"activity change, negative = growth inhibition",Potency
CCOC(=O)c1csc(CCNC(=O)c2oc3c(Cl)cc(C)cc3c2C)n1,,20.6 µM (active)
CCOc1ccc(C2c3[nH]c4ccccc4c3CCN2Cc2cccn2-c2ncccn2)cc1 (configuration not stated),,13 µM (active)
CCn1cc(C(=O)NCc2ccccc2)c(=O)c2cc(S(=O)(=O)N3CCCCC3)ccc21,,7.31 µM (active)
Cc1ccc(CNS(=O)(=O)c2ccc3c(c2)N(C)CCO3)cc1,-25.3% (inactive),
CCC1(C(=O)c2ccccc2)C(c2cccc([N+](=O)[O-])c2)C1(C(=O)OC)C(=O)OC (configuration not stated),,13 µM (active)
Cc1cc(C)nc(N(C#N)CC(=O)Nc2ccccc2)n1,-24.2% (inactive),
CCCN1C(=O)C(NS(=O)(=O)c2ccc(N)cc2)(C(F)(F)F)C(C(=O)OC)=C1C (configuration not stated),0.164% (inactive),
COC(=O)c1cc(OC)c(OC)cc1NC(=O)C1CCCO1 (configuration not stated),-11.9% (inactive),
COc1ccc(OC)c(NC(=O)c2cnn(-c3ccccc3Cl)c2NC(=O)c2ccco2)c1,-17.9% (inactive),
CCOC(=O)N1CCN(C(=O)CNC(=O)Cc2ccc(Cl)cc2)CC1,-16.7% (inactive),
Cc1cc(C)c2c(c1)c(C)cc1nnc(SCC(=O)NCc3ccco3)n12,-3.12% (inactive),
COc1ccc2c(CC(=O)OCC(=O)Nc3ccccc3[N+](=O)[O-])coc2c1,-18% (inactive),
CCN(CC)CC(=O)Nc1nn(-c2ccccc2)nc1C(N)=O,1.58% (inactive),
Cc1ccnc(SCC(=O)Nc2cccc(S(=O)(=O)N3CCOCC3)c2)n1,-27.1% (inactive),
Cc1ccc(C(=O)N/C(=C\c2cn(S(=O)(=O)N(C)C)c3ccccc23)C(=O)N2CCCC2)cc1,-14.7% (inactive),
Cc1cc2cc3c(N)[nH]nc3nc2cc1C,-21.4% (inactive),
COc1ccccc1NC(=O)c1oc2ccccc2c1NC(=O)C(C)C,,16.4 µM (active)
O=C(O)c1ccc(Cn2c(=S)[nH]c3cc(Cl)ccc3c2=O)cc1,-6.36% (inactive),
Cc1cc(NC(=O)CSc2nc3ccccc3n2CC(C)C)no1,-4.04% (inactive),

Compound,"activity change, negative = growth inhibition",Potency
CCN1CCC(O)(/C=C/c2ccc(C)cc2)C(C(=O)/C=C/c2ccc(C)cc2)C1 (configuration not stated),,4.61 µM (active)
Cc1cccn2cc(-c3cccc(S(=O)(=O)N4CCCCC4)c3)nc12,-29.2% (inactive),
CCc1cc(=O)oc2cc(OCC(=O)N3CCCc4ccccc43)ccc12,-0.399% (inactive),
O=C(COC(=O)c1ccccc1F)Nc1cc(S(=O)(=O)N2CCOCC2)ccc1N1CCCC1,1.56% (inactive),
Cc1csc(SCC(=O)Nc2ccc(C)c(S(=O)(=O)N(C)C)c2)n1,,18.4 µM (active)
Cn1nc(C(F)(F)F)c2cc(C(=O)N3CCOCC3)sc21,-9.2% (inactive),
CSc1ccccc1C(=O)NCc1ccccc1,0.357% (inactive),
CCN(CC)S(=O)(=O)c1ccc2nc(CSc3nnnn3-c3ccc(O)cc3)[nH]c2c1,-27.3% (inactive),
COc1ccc(CCNC(=O)COc2cc(C)cc3oc(=O)c(C)c(C)c23)cc1OC,-14.7% (inactive),
COc1cc(C(C(=O)NC2CCCC2)N(C(=O)c2ccco2)c2ccccc2C(C)=O)cc(OC)c1OC (configuration not stated),-27.1% (inactive),
CCOC(=O)CSc1nnc(CNC(=O)c2cccs2)n1-c1ccccc1,3.51% (inactive),
COc1ccc(-c2csc3nc(-c4ccccc4F)oc(=O)c23)cc1OC,,16.4 µM (active)
CC(=O)Nc1ccc(OCC(=O)NCc2ccc(C)cc2)cc1,11.6% (inactive),
CC(C)(C)C1CCC(OC(=O)CCC(=O)Nc2ccccc2)CC1 (configuration not stated),-2.86% (inactive),
O=C(Nc1ccc(F)cc1)N1CCN(c2ccc(F)cc2)CC1,-1.59% (inactive),
CC(C)CN(C(=O)CN1CCN(S(=O)(=O)c2ccccc2)CC1)c1c(N)n(CC(C)C)c(=O)[nH]c1=O,8.28% (inactive),
O=C(Nc1ccc(S(=O)(=O)Nc2ncccn2)cc1)c1cncc(Br)c1,-5.2% (inactive),
Cc1cccc(C(=O)Nc2nnc(S(=O)(=O)N3CCCCCC3)s2)c1,-3.13% (inactive),
O=C1[C@H]2[C@@H](c3ccc(C(F)(F)F)cc3)N[C@]3(CCCN(Cc4ccc(Cl)cc4)C3=O)[C@H]2C(=O)N1Cc1ccccc1,,20.6 µM (active)

Compound,"activity change, negative = growth inhibition",Potency
CCN(CC)c1ccc2c(Nc3ccccc3)c(C=O)c(=O)oc2c1,-1.93% (inactive),
COc1ccc(OC)c(S(=O)(=O)N2CCCC(C(=O)NCCc3ccccc3)C2)c1 (configuration not stated),-23.5% (inactive),
COc1cccc(C(=O)NNC(=O)/C=C/c2ccccc2)c1,19.2% (inactive),
O=C(NCc1ccccc1)c1cc(-c2cccc(Cl)c2)on1,-15.6% (inactive),
CC(Sc1nnc(CNC(=O)c2ccccc2F)n1C)C(=O)Nc1nccs1 (configuration not stated),-15% (inactive),
Cc1c(Br)c([N+](=O)[O-])nn1CC(=O)N1CCN(Cc2ccccc2)CC1,2.31% (inactive),
CC(C)C(NS(=O)(=O)c1cccs1)C(=O)Nc1nc(C(C)(C)C)cs1 (configuration not stated),,23.1 µM (active)
CCc1ccc(CNC(=O)c2cc3c(=O)n(CC)c4ccccc4c3s2)cc1,,29.1 µM (active)
COc1ccc(NC(=O)N2CC3(CCN(C(C)=O)CC3)C2)cc1,11.3% (inactive),
O=C(CSc1ncn[nH]1)NCc1ccc2c(c1)OCO2,7.22% (inactive),
CCc1cc(=O)oc2cc(C)cc(OC(C)C(=O)O)c12 (configuration not stated),6.97% (inactive),
O=C(CN1CCc2ccccc21)NC(c1ccccc1)c1ccccc1,-15.6% (inactive),
Nc1ccccc1SCc1cc([N+](=O)[O-])cc2c1OCOC2,-24.8% (inactive),
O=S(=O)(c1ccc(Cl)cc1)c1nc(-c2ccccc2F)oc1NCCN1CCOCC1,-28.5% (inactive),
O=C(O)C1CCCN1S(=O)(=O)c1ccc2c(c1)CCC2 (configuration not stated),-7.3% (inactive),
Cc1cccc2cc(CN(Cc3nnnn3Cc3ccccc3)C3CCCC3)c(=O)[nH]c12,,12.6 µM (active)
CC(OC(=O)c1cc2ccccc2o1)C(=O)Nc1ccc(N2CCOCC2)cc1 (configuration not stated),-12.7% (inactive),
CCO[C@H]1OC(C(=O)N2CCCCCCC2)=C[C@@H](c2ccc(C(F)(F)F)cc2)[C@@H]1CCCO,,20.6 µM (active)
COc1ccc(CCNC(=O)/C(C#N)=C2\N=C(NC(=O)c3cccs3)c3ccccc32)cc1,,10.3 µM (active)
